Measurements from PubChem BioAssay (NCI).
Compounds without any hit were thinned out: in the full panel of roughly 79,000, 15% have a hit. A number with no mark means an inactive call. Calls of active or inactive are those of the source. No stated cut-off is given here; in the data, active means growth inhibition above about 70%; inactive means the rest.

How the values were obtained:
[1] = NCI Yeast Anticancer Drug Screen. Data for the rad50 strain (AID 155);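 further: 0% = growth of vehicle-only cultures of the same strain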; details: S. cerevisiae rad50 strain growth inhibition, stronger effect = higher value
Method in brief: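 Readout: growth inhibition relative to vehicle-treated cultures. Compound exposure was carried out in a genetically defined yeast strain deficient in DNA damage repair.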

[2] = NCI Yeast Anticancer Drug Screen. Data for the mec2-1 strain (AID 157); details: S. cerevisiae mec2-1 strain, stronger effect = higher value
Method in brief: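 Readout is yeast growth inhibition, normalised to vehicle-treated controls, in the mec2-1 strain exposed to compound.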

[3] = NCI Yeast Anticancer Drug Screen. Data for the sgs1 mgt1 strain (AID 161);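 further: 0% = growth of cultures given vehicle only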; details: S. cerevisiae sgs1 mgt1 strain, stronger effect = higher value
Method in brief: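 Compounds are added to genetically altered yeast, and growth is compared with cultures given vehicle alone to give percent inhibition.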

[4] = NCI Yeast Anticancer Drug Screen. Data for the cln2 rad14 strain (AID 165);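 further: 0% = growth equal to vehicle treated cultures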; details: S. cerevisiae cln2 rad14 strain, stronger effect = higher value
Method in brief: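 Relative to vehicle controls, growth inhibition of compound-treated cln2 rad14 yeast was recorded.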

[5] = NCI Yeast Anticancer Drug Screen. Data for the bub3 strain (AID 167); details: S. cerevisiae bub3 mutant strain, stronger effect = higher value
Method in brief: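 Readout: yeast growth inhibition, expressed relative to vehicle-only wells. The test organism is a mutant strain from a panel with lesions in DNA repair or checkpoint genes.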

[6] = NCI Yeast Anticancer Drug Screen. Data for the mlh1 rad18 strain (AID 175); details: S. cerevisiae mlh1 rad18 strain growth inhibition, stronger effect = higher value
Method in brief: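 Test agents were incubated with a yeast strain of defined genotype (DNA damage repair defect). Inhibition of growth was derived by comparison with vehicle-exposed cultures.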

[7] = at 5.0 µM (retest, dose inferred, filed as 0.5)
[8] = at 50.0 µM (retest, dose inferred, filed as 5.0)

| SMILES | growth inhibition [1, 7] | growth inhibition [1, 8] | growth inhibition ([1]; at 50.0 µM) | growth inhibition [2, 7] | growth inhibition [2, 8] | growth inhibition ([2]; at 50.0 µM) | growth inhibition [3, 7] | growth inhibition [3, 8] | growth inhibition ([3]; at 50.0 µM) | growth inhibition [4, 7] | growth inhibition [4, 8] | growth inhibition ([4]; at 50.0 µM) | growth inhibition [5, 7] | growth inhibition [5, 8] | growth inhibition ([5]; at 50.0 µM) | growth inhibition [6, 7] | growth inhibition [6, 8] | growth inhibition ([6]; at 50.0 µM) |
| --- | --- | --- | --- | --- | --- | --- | --- | --- | --- | --- | --- | --- | --- | --- | --- | --- | --- | --- |
| N#CN=[N+]([O-])c1ccc(C(=O)O)cc1 | 80% (active) | 89% (active) | 91.5% (active) | 87% (active) | 93% (active) | 93.8% (active) | 96% (active) | 91% (active) | 91.3% (active) | 99% (active) | 84% (active) | 91.6% (active) | 96% (active) | 87% (active) | 91.5% (active) | 96% (active) | 89% (active) | 90.9% (active) |
| Oc1cc2c(cc1C(Nc1ncccn1)c1ccc(F)cc1)OCO2 (configuration not stated) | -1% | 46% | 17.9% | -1% | 40% | 15.7% | 0% | 77% (active) | 79.7% (active) | 4% | 24% | -12% | -1% | 64% | 44.1% | 0% | 74% (active) | 43.5% |
| COc1ccc(CN2CCCN(Cc3ccc(OC)cc3OC)C2c2cc(Cl)cc(Cl)c2O)c(OC)c1 | 10% | 52% | 73.8% (active) | 16% | 93% (active) | 33.3% | -10% | 75% (active) | 76.2% (active) | -2% | 35% | 30.9% | 3% | 79% (active) | 3.9% | 27% | 94% (active) | 61.4% |
| CN(C)CCNC(=O)C(c1ccccc1)c1ccccc1 | 31% | 13% | 63.1% | 2% | -4% | 94.7% (active) | 6% | -25% | 12.8% | -1% | -3% | 96.2% (active) | -1% | -11% | 98% (active) | 30% | 11% | 98.5% (active) |
| C1CCC(CCCCc2nn[nH]n2)CC1 | 0% | 98% (active) | 99.1% (active) | -30% | 97% (active) | 99.3% (active) | -1% | 96% (active) | 99% (active) | 0% | 99% (active) | 98.3% (active) | -6% | 97% (active) | 99.3% (active) | -7% | 97% (active) | 99% (active) |
| CC/C(=C1\C=CC(=O)S1)C(CC)c1ccc(OC(C)=O)cc1 (configuration not stated) | -14% | 99% (active) | 99.2% (active) | -11% | 99% (active) | 89.3% (active) | -7% | 98% (active) | 99.3% (active) | 0% | 99% (active) | 70.2% (active) | -25% | 99% (active) | 93.9% (active) | -4% | 99% (active) | 99.3% (active) |
| C1=C(c2ccccc2)OC(c2ccccc2)=C[P+]1(c1ccccc1)c1ccccc1 | 96% (active) | 98% (active) | 92.1% (active) | 98% (active) | 99% (active) | 90.8% (active) | 99% (active) | 99% (active) | 91% (active) | 93% (active) | 99% (active) | 86.8% (active) | 97% (active) | 99% (active) | 93% (active) | 95% (active) | 98% (active) | 92.7% (active) |
| CC(C)(C)C1=CC(N2CCCCC2)(C(C)(C)C)C=C(C(C)(C)C)C1=O | 0% | 55% | 93.8% (active) | -2% | 64% | 91.8% (active) | 3% | 77% (active) | 95.3% (active) | -3% | 30% | 65.3% | -6% | 35% | 81.2% (active) | 0% | 73% (active) | 94.8% (active) |
| Cc1cc(Br)c2ccccc2c1N | 1% | 69% | 88.3% (active) | 2% | 39% | 54.2% | 0% | 74% (active) | 94.2% (active) | -1% | 42% | 84.8% (active) | 1% | 22% | 75% (active) | -3% | 44% | 90.2% (active) |
| COc1ccc2c(c1)[n+]([O-])c(-c1ccc(C)cc1)c(N)[n+]2[O-] | 17% | 98% (active) | 99.4% (active) | 22% | 99% (active) | 99.5% (active) | 38% | 100% (active) | 99.3% (active) | 34% | 96% (active) | 98.8% (active) | 75% (active) | 99% (active) | 99.4% (active) | 63% | 98% (active) | 99.2% (active) |
| CN1/C(=C/C=C/C(I)=C/C=C/C2=[N+](C)c3ccccc3C2(C)C)C(C)(C)c2ccccc21 | 1% | 88% (active) | 60.5% | 8% | 89% (active) | 50.1% | -4% | 92% (active) | 80.6% (active) | 8% | 71% (active) | 79.4% (active) | -2% | 89% (active) | 76.3% (active) | -1% | 89% (active) | 84.7% (active) |
| C=C1CC[C@@H]2C(C)(C)C(O)CCC2(C)C1COc1ccc2ccc(=O)oc2c1 (some centres not stated) | -10% | 94% (active) | 85.5% (active) | -4% | 97% (active) | 89.3% (active) | -1% | 92% (active) | 86.7% (active) | -5% | 94% (active) | 85.8% (active) | -40% | 94% (active) | 86.5% (active) | -38% | 93% (active) | 82.8% (active) |
| O=C(CC(c1ccccc1)N1CCCCC1)OC1c2ccccc2-c2ccccc21 (configuration not stated) | -2% | 28% | 70.1% (active) | 17% | 43% | 9.35% | 30% | 54% | 55.8% | 0% | 23% | 54.1% | -1% | 24% | 70% | 35% | 56% | 55.8% |
| NC(=S)N/N=C\C12CC3CC(CC(C3)C1)C2 | 57% | 98% (active) | 97.4% (active) | 73% (active) | 97% (active) | 93.7% (active) | 70% (active) | 98% (active) | 92.8% (active) | 25% | 97% (active) | 71.5% (active) | 62% | 98% (active) | 95.6% (active) | 77% (active) | 99% (active) | 96.5% (active) |
| CCCCCCCCCCN1CCN(C(=O)OCC)CC1 | 51% | 68% | 95% (active) | 54% | 77% (active) | 72.2% (active) | 67% | 97% (active) | 94.7% (active) | 58% | 67% | 90.7% (active) | 62% | 80% (active) | 95.8% (active) | 79% (active) | 91% (active) | 89.2% (active) |
| O=[N+]([O-])c1ccc(Sc2ccc([N+](=O)[O-])o2)o1 | 93% (active) | 99% (active) | 99.2% (active) | 94% (active) | 100% (active) | 99.5% (active) | 97% (active) | 100% (active) | 99.4% (active) | 71% (active) | 99% (active) | 99.2% (active) | 96% (active) | 99% (active) | 99.5% (active) | 98% (active) | 99% (active) | 99.1% (active) |
| Cc1cccnc1NC(=S)Nc1ccccc1Cl | 2% | 99% (active) | 89.5% (active) | 12% | 99% (active) | 91.3% (active) | 28% | 99% (active) | 93.2% (active) | -12% | 99% (active) | 85.8% (active) | 18% | 95% (active) | 91.8% (active) | 28% | 99% (active) | 89.5% (active) |
| CC(C)CCCC(=O)CCCCCCC(=O)CCN(O)C(=O)C(N)CO (configuration not stated) | 98% (active) | 98% (active) | 92.9% (active) | 99% (active) | 99% (active) | 93.5% (active) | 98% (active) | 99% (active) | 94.2% (active) | 96% (active) | 97% (active) | 90.5% (active) | 99% (active) | 98% (active) | 93.4% (active) | 98% (active) | 98% (active) | 92% (active) |
| CC(C)SC(=S)Nc1cc(Cl)c(Cl)cc1Cl | 7% | 85% (active) | 99.5% (active) | 6% | 86% (active) | 99.5% (active) | 10% | 98% (active) | 99.5% (active) | -14% | 91% (active) | 99.3% (active) | -4% | 49% | 98.9% (active) | 1% | 92% (active) | 99.3% (active) |
